IL2 activator: qHTS of IL-2 Activators | IL-2 activation reporter assay, cell-based qHTS; stimulated with anti-CD3/CD4/CD28 beads; in transgenic mouse T cells | hit rate 0.065% among 360,000 | activation, % (series mostly up to about 46 µM); in the data active means activation above about 50%; inconclusive means mostly about 30% to 49%; further: 0% is about no effect
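Unstimulated transgenic mouse T cells preincubated 60 min with compound, then stimulated with anti-CD3/anti-CD4-coated beads plus anti-CD28 for 18 h at 37 degrees C. IL-2 response read as EGFP and DsRed fluorescence by plate cytometry.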
ClpP mod: qHTS Assay for Activators of ClpP. AID 651965, 2013. hit rate 1.9% among 340,000. purified B. subtilis ClpP, FRET peptide cleavage, 20 min. ATP-dependent Clp protease proteolytic subunit (Bacillus subtilis (strain 168)), P80244. Potency, µM (series often up to 57.5 µM), without a hit: top-dose activity change, negative = active; active means well fitted falling curve with a large enough effect; inconclusive means small, poorly fitted or top-dose-only effect; inactive means no such curve, though single readings can be large or run the other way; further: potency means the concentration at half of the fitted maximal effect; the source files actives as falling curves though it sought activators and does not explain the sign; nearly all actives have a fitted effect of over 65% in size
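FRET quenching reversal measured ClpP activation: 10 microg/mL B. subtilis ClpP at pH 8 with the FRET-FV decapeptide, read at 430 nm after 320 nm excitation. The 20-min minus 0-min signal was scaled between DMSO/no-enzyme wells and ADEP (5.8 microM final).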
PKM2 act: qHTS Assay for Activators of Human Muscle isoform 2 Pyruvate Kinase; Pyruvate kinase PKM (Homo sapiens), P14618; purified PKM2, Kinase-Glo ATP luminescence, activation; response scale: 0% is enzyme alone, no compound; Potency, µM (titrated, usually from 57.5 µM), for the others: at the highest dose activation, most hits filed as activators; hit rate 0.34% among 260,000; AID 1631, 2009; further: potency means the concentration at half of the fitted maximal effect; on the % scale 0 is the no-effect control and ±100 the full control effect; nearly all actives have a fitted effect of over 55% in size
Target sequence (P14618 whole entry, looked up, canonical isoform): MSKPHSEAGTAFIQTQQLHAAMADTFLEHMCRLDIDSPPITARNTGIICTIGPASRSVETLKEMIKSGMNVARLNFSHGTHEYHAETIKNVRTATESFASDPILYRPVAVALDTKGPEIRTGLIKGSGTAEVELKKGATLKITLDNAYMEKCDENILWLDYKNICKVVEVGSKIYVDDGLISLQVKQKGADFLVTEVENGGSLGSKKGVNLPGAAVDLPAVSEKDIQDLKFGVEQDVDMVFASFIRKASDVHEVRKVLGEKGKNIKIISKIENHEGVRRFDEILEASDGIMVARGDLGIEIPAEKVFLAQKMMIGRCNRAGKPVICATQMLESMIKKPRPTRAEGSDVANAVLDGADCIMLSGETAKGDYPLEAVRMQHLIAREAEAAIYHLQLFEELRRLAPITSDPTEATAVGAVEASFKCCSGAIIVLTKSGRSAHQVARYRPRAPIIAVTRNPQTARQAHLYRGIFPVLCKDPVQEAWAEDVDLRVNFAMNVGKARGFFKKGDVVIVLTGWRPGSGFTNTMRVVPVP
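hPK-M2, >95% pure; 0.1 mM ADP / 0.5 mM PEP final; imidazole pH7.2 buffer w/ 7 mM MgCl2, 50 mM KCl; 1 h RT; Kinase-Glo lum. Intermediate enzyme activity for dual inhibitor/activator qHTS.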
NPSR antag: qHTS Assay for Antagonists of the Neuropeptide S Receptor: cAMP Signal Transduction. Q6W5P4. CHO-NPSR cells, cAMP TR-FRET, antagonist mode. Potency, µM (doses to about 38.3 µM), without a hit: at the top dose activity change, negative = inhibition, usual class: inhibitors. hit rate 1% among 220,000. AID 1461, 2008; further: potency means the concentration at half of the fitted maximal effect; on the % scale 0 is the no-effect control and ±100 the full control effect; nearly all actives have a fitted effect of over 50% in size
The depositor's hits bear a star; ? = inconclusive; nt = no result shown; [ ] = remark or other dose. The list is not random: actives were taken first. Their share in the collection is about 2%. Unless noted, the call rests on the fitted dose curve; in most records, active means well fitted curve in the direction sought with a large enough effect; inconclusive means small, poorly fitted or top-dose-only effect, or another doubt; inactive means no such curve, though single readings can be large; an effect the other way counts as inactive or inconclusive.

SMILES	IL2 activator	ClpP mod	PKM2 act	NPSR antag
CN(C(=O)COc1ncnc2ccccc12)C1CCCCC1	0	22µM*	nt	nt
COC(=O)Cn1ncc2c3ccccc3n(C)c2c1=O	1	14µM*	9%	-2%[46.1 µM]
CCC(=O)Nc1c(-c2ccc(OC)cc2)c(=O)c2ccccc2n1C	0	35µM*	-3%	2%[46.1 µM]
N#C/C(=N\Nc1cccc([N+](=O)[O-])c1)C(=O)c1ccc(Br)cc1	-1	nt	1%	6.3µM*
COc1ccc(NC(=O)CCCS(=O)(=O)c2nc(-c3ccc(OC)c(OC)c3)cc(C(F)(F)F)n2)cc1OC	nt	-3%	nt	nt
CCc1ccc(S(=O)(=O)c2cn(C)c3cc(N4CCN(CC)CC4)c(F)cc3c2=O)cc1	nt	11µM*	nt	nt
Cc1ccc(C)c(N2CCN(c3ncnc4c3cnn4-c3ccccc3)CC2)c1	4	?	4%	9%[46.1 µM]
COc1cc2cc(C#N)c(SCC(=O)N3CCOCC3)nc2cc1OC	0	-27%	4%	-9%[46.1 µM]
CCC(C(=O)Nc1cc(-c2nc3cccnc3s2)ccc1C)c1ccccc1 (stereo unspecified)	nt	35µM*	nt	nt
O=C(CCN1C(=O)c2ccccc2C1=O)Nc1cccnc1	-2	-2%	-13%	11%[46.1 µM]
Cn1c(C(=O)NCC2CCCO2)cc2c(=O)n(C)c3ccccc3c21 (stereo unspecified)	-3	4%	1%	-4%[46.1 µM]
CCOc1ccc(-c2cc(C(=O)O)c3ccccc3n2)cc1	-3	35µM*	-6%	-9%[46.1 µM]
COc1ccc2[nH]c(=O)c(CN(c3ccc(C)c(C)c3)S(C)(=O)=O)cc2c1	0	nt	-1%	-19%
Cc1ccc(O)c(CO)n1	-1	nt	1%	-20%
O=C(Nc1ccccc1)c1sc2cc(C(F)(F)F)cnc2c1-c1cccs1	0	32µM*	-4%	10µM*
O=C(COc1ccccc1)NNC(=O)COc1ccc([N+](=O)[O-])cc1	-3	nt	8%	2%
Cn1nccc1NC(=O)CSCC(=O)O	-2	nt	6%	-13%
COCCCN(C(=O)c1cc2c(s1)CCC2)c1c(N)n(Cc2ccccc2)c(=O)[nH]c1=O	-3	0%	13%	2%
Cc1cc(=O)oc2cc(OCC(=O)NCCc3ccccc3)ccc12	-2	nt	nt	nt
Cc1ccc(/C=C/c2ccc(=O)n(Cc3ccccc3Cl)n2)cc1	0	28µM*	-9%	?
COc1cc(OC)c(NC(=O)N2CCOCC2)cc1Cl	0	28µM*	7%[11.5 µM]	nt
C=CCc1cccc(CNc2nc3ccccc3n2CCC)c1O	-3	2%	28µM*	10µM*
Cc1ccc(C)c(NC(=O)c2ccc(OCc3c(C)noc3C)cc2)c1	-4	32µM*	nt	nt
COc1ccc(-c2cc(C(F)(F)F)nc(SCC(=O)Nc3cc(C)on3)n2)cc1	-1	4µM*	1%	?
OC1CCN(c2c3c(nc4cc(-c5ccc(Cl)cc5)nn24)CCC3)CC1	0	14µM*	-5%	-30%
SMILES	IL2 activator	ClpP mod	PKM2 act	NPSR antag
COc1ccc(S(=O)(=O)N2CCCC2C(=O)Nc2nnc(-c3cccnc3)s2)cc1 (stereo unspecified)	0	28µM*	-2%	?
CC(=O)OC1(C(C)=O)CCC2C3CC(C(F)(F)F)C4=CC(=O)CCC4(C)C3CCC21C (stereo unspecified)	0	nt	nt	nt
O=C(Cn1cc([N+](=O)[O-])cn1)N1CCN(Cc2ccc3c(c2)OCO3)CC1	-1	nt	nt	nt
CC1=C(C(=O)OC2CCCCC2)C(c2ccccc2)NC(=O)N1 (stereo unspecified)	1	2.8µM*	0%[11.5 µM]	nt
N#C/C(=C\c1ccc([N+](=O)[O-])o1)c1nc2ccccc2[nH]1	0	-1%	11%	4µM*
Fc1ccc(/C=C/c2nnc(-c3cccs3)o2)cc1	2	nt	1%	-16%
Cc1ccc2nc(CSc3nnc(Nc4ccccc4C)s3)cc(=O)n2c1	-2	-10%	-2%	6%
COc1ccc(NC(=O)C(Cl)=C(Cl)Cl)cn1	1	nt	0%	6%
O=C(O)c1cc(-c2ccc3c(c2)OCO3)nc2ccc(Br)cc12	0	nt	0%	6.3µM*
COc1ccc2cc(C#N)c(NC(C)C)nc2c1	-1	22µM*	-2%	-4%[46.1 µM]
COc1cccc(C(=O)N(Cc2ccccc2)Cc2cc3cc4c(cc3[nH]c2=O)OCCO4)c1	-2	28µM*	1%	-22%[46.1 µM]
COc1ccc(CNC(=O)CN(Cc2ccccc2F)C(=O)c2csnn2)cc1	0	nt	nt	nt
Cc1cccc(CSc2cccc3cccnc23)c1	-1	?	17%	3.2µM*
COc1cc2[nH]c(=O)n(CCCCCC(=O)NC3CCCC3)c(=O)c2cc1OC	-1	nt	1%	nt
CC(=O)Nc1ccc(-c2nc3ccccc3c(=O)o2)cc1	0	nt	nt	nt
COCC(=O)N(Cc1cc2cc(C)ccc2[nH]c1=O)c1ccc(C)c(C)c1	0	0%	-3%	nt
COc1ccc(N2CCN(C(CNC(=O)C(=O)NCCCn3ccnc3)c3cccnc3)CC2)cc1 (stereo unspecified)	-3	1%	-1%	8%
Cc1cc(=O)oc2c1c(C(F)(F)F)nn2-c1ccccc1	0	0%	1%	-18%
CCS(=O)(=O)Nc1cccc(C2=NN(C(C)=O)C(c3cccs3)C2)c1 (stereo unspecified)	1	nt	14µM*	8%
CC(=O)OC1OCCOC1NC(=S)Nc1cccc(C(F)(F)F)c1 (stereo unspecified)	0	nt	10%	-1%
O=C(Cc1ccc([N+](=O)[O-])cc1)Nc1nnc(C2CC2)s1	-1	25µM*	-2%	2%
CCc1ccc(-c2nc(SCC(=O)NCC3CCCO3)c(-c3ccc(C)cc3)[nH]2)cc1 (stereo unspecified)	nt	32µM*	nt	nt
CN(C)c1ccc(/C=C/c2ccc3ccccc3[n+]2[O-])cc1	nt	-5%	nt	nt
CCCCC1C(C#N)=C(C)NC2=C1C(=O)CC(C)(C)C2 (stereo unspecified)	1	13µM*	5%	-17%[46.1 µM]
COC1CCCCC1NS(=O)(=O)c1ccccc1 (stereo unspecified)	0	28µM*	10%	?
O=C(CN1C(=O)c2cccc3cccc1c23)NCC1CCCO1 (stereo unspecified)	0	25µM*	0%	-2%[46.1 µM]

Bioassay records (PubChem)
